Assay [1] concerns the target Protein translocase subunit SecA (Escherichia coli (strain K12)) (UniProt P10408). Description: Assay to Identify E. coli SecA ATPase Inhibitors. The conditions noted are these: 30 µM. More on the design: scale not given: direction of the effect not stated beside the values. The class given is functional.
In assay [2] the target is T1, Ubiquitin-activating enzyme e1, putative (Leishmania donovani (strain BPK282A1)) (UniProt E9BSI1).
T1 sequence (whole entry): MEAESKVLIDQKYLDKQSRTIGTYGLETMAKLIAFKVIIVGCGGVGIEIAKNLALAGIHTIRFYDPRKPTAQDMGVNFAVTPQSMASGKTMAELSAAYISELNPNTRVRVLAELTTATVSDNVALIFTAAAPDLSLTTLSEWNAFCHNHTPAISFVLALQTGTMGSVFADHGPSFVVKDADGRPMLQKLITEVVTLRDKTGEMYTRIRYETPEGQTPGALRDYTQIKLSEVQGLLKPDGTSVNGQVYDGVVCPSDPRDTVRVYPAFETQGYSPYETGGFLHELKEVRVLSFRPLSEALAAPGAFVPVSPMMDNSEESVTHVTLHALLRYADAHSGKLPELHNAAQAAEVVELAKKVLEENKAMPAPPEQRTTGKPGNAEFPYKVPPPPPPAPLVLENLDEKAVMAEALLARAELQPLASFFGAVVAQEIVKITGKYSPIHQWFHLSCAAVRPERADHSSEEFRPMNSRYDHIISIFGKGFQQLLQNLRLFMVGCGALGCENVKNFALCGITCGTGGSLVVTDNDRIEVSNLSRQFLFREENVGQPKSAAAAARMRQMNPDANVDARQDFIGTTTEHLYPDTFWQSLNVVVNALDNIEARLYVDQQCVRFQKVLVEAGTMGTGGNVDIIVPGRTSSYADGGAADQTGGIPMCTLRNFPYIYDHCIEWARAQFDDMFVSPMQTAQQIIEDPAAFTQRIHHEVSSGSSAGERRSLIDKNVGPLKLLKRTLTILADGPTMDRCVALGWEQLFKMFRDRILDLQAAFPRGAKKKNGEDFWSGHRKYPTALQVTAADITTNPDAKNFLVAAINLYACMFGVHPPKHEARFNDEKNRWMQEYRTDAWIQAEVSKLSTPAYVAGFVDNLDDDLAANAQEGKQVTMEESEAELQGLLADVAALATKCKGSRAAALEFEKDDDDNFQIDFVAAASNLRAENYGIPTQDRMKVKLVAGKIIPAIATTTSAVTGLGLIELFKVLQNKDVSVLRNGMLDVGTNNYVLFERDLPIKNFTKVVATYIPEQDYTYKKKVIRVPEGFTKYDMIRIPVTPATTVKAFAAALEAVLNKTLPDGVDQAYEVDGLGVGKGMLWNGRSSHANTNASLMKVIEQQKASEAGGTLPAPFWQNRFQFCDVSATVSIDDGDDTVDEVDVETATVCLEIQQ
As to the kind of experiment: Leishmania donovani Ubiquitin Activating Enzyme (LdE1). Type of assay: functional. More on the design: scale not given: direction of the effect not stated beside the values. The conditions noted are these: 30 µM.

Assay [3] concerns the target T2, Aspartate--tRNA(Asp/Asn) ligase (Mycobacterium tuberculosis (strain ATCC 25618 / H37Rv)) (UniProt P9WFW3). Further: in the data most compounds retested in dose-response had high values.
T2 sequence (whole entry): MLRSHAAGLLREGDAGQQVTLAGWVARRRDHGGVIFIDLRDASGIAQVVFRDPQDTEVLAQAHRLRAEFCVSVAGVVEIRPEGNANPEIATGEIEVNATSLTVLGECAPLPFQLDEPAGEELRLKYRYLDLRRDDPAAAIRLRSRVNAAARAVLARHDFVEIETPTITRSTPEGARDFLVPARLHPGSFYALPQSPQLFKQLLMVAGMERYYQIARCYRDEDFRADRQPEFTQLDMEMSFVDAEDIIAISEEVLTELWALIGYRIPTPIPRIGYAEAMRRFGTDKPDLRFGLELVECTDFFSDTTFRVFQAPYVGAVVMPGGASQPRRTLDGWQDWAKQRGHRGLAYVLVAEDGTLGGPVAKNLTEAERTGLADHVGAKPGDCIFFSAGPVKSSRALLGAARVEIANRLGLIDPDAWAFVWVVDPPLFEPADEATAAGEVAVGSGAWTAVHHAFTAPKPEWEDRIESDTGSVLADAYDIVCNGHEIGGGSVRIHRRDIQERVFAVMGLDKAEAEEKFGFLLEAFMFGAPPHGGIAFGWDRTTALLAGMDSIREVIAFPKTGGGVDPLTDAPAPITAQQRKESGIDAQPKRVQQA
As to the kind of experiment: Assay for Asp RNA synthetase-1 from Mycobacterium tuberculosis. Type of assay: functional. The conditions noted are these: 30 µM. Also on record: scale not given: direction of the effect not stated beside the values.

The target of assay [4] is AMP-activated protein kinase, AMPK (Homo sapiens) (UniProt P54646+O43741+P54619+Q9UGJ0+Q9Y478+Q13131+Q9UGI9). As to the kind of experiment: AMP-dependent Kinase enzyme assay. An in vitro enzyme assay that detects ADP turnover that is directly proportional to AMPK activity. This uses naive AMPK that is activated during the assay with MK-8722. The class given is functional. More on the design: scale not given: direction of the effect not stated beside the values. The conditions noted are these: 30 µM.

For assay [5], the target named is Sialic acid-binding Ig-like lectin 9 (Homo sapiens) (UniProt Q9Y336). As to the kind of experiment: Hs-Siglec9 ALPHAscreen SOP 20170721. The conditions noted are these: 10 µM. More on the design: scale not given: direction of the effect not stated beside the values. On the technique in general: Alpha assays give light when donor and acceptor beads are brought close together.
Sequence of Sialic acid-binding Ig-like lectin 9 (Homo sapiens) (Q9Y336 whole entry): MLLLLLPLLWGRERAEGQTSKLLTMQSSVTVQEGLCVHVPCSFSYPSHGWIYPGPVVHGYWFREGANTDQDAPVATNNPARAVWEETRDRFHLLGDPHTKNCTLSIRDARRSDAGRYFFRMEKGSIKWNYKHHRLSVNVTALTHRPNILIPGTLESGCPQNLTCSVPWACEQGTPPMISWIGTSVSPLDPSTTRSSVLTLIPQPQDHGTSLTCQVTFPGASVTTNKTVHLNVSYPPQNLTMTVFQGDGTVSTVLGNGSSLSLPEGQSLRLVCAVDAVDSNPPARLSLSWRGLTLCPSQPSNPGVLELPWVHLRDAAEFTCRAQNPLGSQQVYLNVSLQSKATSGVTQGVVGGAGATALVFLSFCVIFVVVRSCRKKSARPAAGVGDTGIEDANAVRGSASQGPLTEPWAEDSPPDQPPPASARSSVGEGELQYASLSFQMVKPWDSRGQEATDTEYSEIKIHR

The test system of assay [6] is Trypanosoma cruzi. As to the kind of experiment: Trypanosoma cruzi phosphomannomutase and mannose-1-phosphate guanylyltransferase assay. Type of assay: functional. More on the design: scale not given: direction of the effect not stated beside the values. The conditions noted are these: 10 µM.
Assay [7] deals with T3, Arginase-2, mitochondrial (Homo sapiens) (UniProt P78540).
T3 sequence (whole entry): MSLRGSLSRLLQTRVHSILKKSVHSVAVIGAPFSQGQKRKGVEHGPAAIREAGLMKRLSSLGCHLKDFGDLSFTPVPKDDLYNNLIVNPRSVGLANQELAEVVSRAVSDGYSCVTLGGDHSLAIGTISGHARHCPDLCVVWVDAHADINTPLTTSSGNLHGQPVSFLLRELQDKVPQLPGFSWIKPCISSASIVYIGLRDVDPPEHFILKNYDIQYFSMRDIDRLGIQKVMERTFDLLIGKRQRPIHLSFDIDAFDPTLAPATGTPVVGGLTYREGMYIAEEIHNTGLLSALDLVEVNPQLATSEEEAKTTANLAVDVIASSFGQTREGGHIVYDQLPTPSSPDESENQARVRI
As to the kind of experiment: in vitro enzyme assay to detect the production of urea directly proportional to the activity of Arginase II. The class given is functional. Also on record: scale not given: in the data most compounds retested in dose-response had high values.

The target in assay [8] is T4, Proteasome subunit beta (Trypanosoma cruzi) (UniProt O96673).
T4 sequence (whole entry): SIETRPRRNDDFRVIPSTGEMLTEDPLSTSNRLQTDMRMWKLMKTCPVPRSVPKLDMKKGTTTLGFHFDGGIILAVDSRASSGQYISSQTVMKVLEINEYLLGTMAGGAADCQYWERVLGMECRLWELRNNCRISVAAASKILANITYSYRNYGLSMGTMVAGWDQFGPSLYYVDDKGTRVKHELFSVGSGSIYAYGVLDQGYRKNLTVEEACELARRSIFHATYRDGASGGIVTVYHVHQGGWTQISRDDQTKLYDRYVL
As to the kind of experiment: Trypanosoma cruzi proteasome chymotrypsin-like activity (TcProtChymo) assay. More on the design: scale not given: in the data most compounds retested in dose-response had high values. The class given is functional. The conditions noted are these: 9.37 µM.

The species entered for assay [9] is Homo sapiens. Description: To identify inhibition of the IFN signalling (Jak-Stat) pathway via expression of an eGFP reporter gene under the control of an IFN-stimulated response element (ISRE) containing MxA promoter. The class given is functional. Also on record: scale not given: direction of the effect not stated beside the values. The conditions noted are these: 30 µM.

Assay [10] deals with Shiga toxin 2 (Escherichia coli O157:H7) (UniProt P09385+P09386). Description: E. coli 0.157:H7 Shiga Toxin SOP - stx2 screening assay. The class given is functional. Also on record: scale not given: direction of the effect not stated beside the values. The conditions noted are these: 30 µM.
The target in assay [11] is T5, Tyrosyl-tRNA synthetase, putative (Trypanosoma cruzi (strain CL Brener)) (UniProt Q4DSP6).
T5 sequence (whole entry): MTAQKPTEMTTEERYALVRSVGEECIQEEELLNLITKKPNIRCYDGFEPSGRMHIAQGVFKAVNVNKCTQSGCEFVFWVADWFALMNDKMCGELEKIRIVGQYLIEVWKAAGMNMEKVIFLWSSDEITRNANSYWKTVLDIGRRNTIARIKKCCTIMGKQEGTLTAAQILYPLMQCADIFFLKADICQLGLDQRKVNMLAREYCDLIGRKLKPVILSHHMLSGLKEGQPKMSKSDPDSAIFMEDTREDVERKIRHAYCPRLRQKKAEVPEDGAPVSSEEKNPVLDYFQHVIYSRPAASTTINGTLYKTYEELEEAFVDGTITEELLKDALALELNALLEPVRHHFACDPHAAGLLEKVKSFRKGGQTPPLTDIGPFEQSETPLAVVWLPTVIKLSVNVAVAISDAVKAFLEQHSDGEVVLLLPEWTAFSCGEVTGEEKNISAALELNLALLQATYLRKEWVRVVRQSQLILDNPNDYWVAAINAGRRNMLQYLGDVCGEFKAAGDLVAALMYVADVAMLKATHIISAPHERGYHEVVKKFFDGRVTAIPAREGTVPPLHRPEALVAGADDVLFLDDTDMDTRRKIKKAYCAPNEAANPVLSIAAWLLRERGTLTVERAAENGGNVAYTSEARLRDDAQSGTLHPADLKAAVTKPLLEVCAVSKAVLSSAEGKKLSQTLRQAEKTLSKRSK
As to the kind of experiment: Trypanosoma cruzi tyrosyl tRNA synthetase (TcYRS) _High Tyrosine SOP. The class given is functional. Also on record: scale not given: in the data most compounds retested in dose-response had high values. The conditions noted are these: 30 µM.

Assay [12] deals with T5, Tyrosyl-tRNA synthetase, putative (Trypanosoma cruzi (strain CL Brener)). As to the kind of experiment: Trypanosoma cruzi tyrosyl tRNA synthetase (TcYRS) SOP. Type of assay: functional. Also on record: scale not given: direction of the effect not stated beside the values. The conditions noted are these: 30 µM.
In assay [13] the target is Chromo domain-containing protein 1 (Saccharomyces cerevisiae (strain ATCC 204508 / S288c) (Baker's yeast)) (UniProt P32657). Description: ScCHD-1 Enzyme Inhibition Assay. Type of assay: functional. More on the design: scale not given: in the data most compounds retested in dose-response had high values. The conditions noted are these: 30 µM.
Sequence of Chromo domain-containing protein 1 (Saccharomyces cerevisiae (strain ATCC 204508 / S288c) (Baker's yeast)) (P32657 whole entry, the tested form may be a part): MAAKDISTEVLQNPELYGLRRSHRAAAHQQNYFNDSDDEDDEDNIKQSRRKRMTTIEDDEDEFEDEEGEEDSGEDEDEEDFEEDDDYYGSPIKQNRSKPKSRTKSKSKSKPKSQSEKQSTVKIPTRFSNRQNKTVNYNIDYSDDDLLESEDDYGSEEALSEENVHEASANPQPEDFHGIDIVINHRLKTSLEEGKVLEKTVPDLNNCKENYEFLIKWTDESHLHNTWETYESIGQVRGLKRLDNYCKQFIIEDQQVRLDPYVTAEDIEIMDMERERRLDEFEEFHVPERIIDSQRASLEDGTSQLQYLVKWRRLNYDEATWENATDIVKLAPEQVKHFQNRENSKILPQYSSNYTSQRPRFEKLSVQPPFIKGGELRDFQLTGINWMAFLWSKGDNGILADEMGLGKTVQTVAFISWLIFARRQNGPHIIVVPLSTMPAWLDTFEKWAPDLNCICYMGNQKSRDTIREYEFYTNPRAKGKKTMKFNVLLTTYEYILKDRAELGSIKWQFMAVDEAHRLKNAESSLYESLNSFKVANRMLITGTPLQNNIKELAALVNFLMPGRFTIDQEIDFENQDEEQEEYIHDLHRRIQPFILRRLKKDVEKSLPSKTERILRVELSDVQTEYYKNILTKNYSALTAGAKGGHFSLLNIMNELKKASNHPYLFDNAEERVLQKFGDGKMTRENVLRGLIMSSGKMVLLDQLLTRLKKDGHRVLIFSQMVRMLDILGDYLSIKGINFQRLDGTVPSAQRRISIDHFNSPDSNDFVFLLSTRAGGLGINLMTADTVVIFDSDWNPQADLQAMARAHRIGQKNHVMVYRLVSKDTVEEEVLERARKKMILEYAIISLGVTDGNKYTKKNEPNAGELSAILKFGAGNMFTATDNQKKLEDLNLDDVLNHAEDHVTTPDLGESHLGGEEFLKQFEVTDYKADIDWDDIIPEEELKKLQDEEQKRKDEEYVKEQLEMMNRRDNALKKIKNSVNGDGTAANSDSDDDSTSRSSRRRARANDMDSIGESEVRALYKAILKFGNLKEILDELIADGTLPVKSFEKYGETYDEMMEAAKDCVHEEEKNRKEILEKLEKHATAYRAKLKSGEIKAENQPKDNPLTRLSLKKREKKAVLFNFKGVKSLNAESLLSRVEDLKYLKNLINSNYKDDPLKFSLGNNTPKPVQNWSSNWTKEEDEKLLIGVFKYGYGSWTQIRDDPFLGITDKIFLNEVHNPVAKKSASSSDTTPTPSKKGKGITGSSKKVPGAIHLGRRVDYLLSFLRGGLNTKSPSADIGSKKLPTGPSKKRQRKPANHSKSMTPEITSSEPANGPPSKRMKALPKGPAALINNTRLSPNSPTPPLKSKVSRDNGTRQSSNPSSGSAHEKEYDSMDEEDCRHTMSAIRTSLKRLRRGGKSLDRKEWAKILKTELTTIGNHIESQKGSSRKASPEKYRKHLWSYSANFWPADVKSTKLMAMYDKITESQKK
In assay [14] the target is T6, Methionyl-tRNA synthetase, putative (Leishmania donovani (strain BPK282A1)) (UniProt E9BF75).
T6 sequence (whole entry): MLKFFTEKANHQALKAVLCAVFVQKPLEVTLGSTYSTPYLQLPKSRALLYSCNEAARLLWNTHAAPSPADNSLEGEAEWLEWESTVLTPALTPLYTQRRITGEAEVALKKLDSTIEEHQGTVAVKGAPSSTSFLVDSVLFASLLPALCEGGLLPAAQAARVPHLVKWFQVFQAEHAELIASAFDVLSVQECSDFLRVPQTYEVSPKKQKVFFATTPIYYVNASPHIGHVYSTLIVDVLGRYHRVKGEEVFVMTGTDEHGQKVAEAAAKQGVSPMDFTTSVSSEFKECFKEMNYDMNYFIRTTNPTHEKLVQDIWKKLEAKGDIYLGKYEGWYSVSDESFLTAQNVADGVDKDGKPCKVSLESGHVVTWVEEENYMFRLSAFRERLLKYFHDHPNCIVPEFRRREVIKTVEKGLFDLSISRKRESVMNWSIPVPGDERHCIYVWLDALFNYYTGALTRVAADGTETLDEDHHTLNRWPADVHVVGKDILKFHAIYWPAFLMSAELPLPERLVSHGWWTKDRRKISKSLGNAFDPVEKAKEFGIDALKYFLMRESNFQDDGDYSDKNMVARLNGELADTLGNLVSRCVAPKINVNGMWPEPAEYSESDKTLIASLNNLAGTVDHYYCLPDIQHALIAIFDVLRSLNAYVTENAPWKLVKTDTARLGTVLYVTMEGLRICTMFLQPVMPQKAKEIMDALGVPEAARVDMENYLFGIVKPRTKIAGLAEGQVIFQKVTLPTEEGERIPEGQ
As to the kind of experiment: Leishmania donovani Methionine tRNA synthetase (LdMetRS):v7. Dose response assay. Also on record: conc 80 nM, time 150 minutes. The class given is functional.

For some assays here: Measured potencies and affinities stand elsewhere. Where only a bound is given, the exact number is not on record here.

Three compounds from ChEMBL document CHEMBL3988442, “University of Dundee, Small-Polar-MMV Screening Library” (2021) can be followed below.

Sequence of Protein translocase subunit SecA (Escherichia coli (strain K12)) (P10408 whole entry): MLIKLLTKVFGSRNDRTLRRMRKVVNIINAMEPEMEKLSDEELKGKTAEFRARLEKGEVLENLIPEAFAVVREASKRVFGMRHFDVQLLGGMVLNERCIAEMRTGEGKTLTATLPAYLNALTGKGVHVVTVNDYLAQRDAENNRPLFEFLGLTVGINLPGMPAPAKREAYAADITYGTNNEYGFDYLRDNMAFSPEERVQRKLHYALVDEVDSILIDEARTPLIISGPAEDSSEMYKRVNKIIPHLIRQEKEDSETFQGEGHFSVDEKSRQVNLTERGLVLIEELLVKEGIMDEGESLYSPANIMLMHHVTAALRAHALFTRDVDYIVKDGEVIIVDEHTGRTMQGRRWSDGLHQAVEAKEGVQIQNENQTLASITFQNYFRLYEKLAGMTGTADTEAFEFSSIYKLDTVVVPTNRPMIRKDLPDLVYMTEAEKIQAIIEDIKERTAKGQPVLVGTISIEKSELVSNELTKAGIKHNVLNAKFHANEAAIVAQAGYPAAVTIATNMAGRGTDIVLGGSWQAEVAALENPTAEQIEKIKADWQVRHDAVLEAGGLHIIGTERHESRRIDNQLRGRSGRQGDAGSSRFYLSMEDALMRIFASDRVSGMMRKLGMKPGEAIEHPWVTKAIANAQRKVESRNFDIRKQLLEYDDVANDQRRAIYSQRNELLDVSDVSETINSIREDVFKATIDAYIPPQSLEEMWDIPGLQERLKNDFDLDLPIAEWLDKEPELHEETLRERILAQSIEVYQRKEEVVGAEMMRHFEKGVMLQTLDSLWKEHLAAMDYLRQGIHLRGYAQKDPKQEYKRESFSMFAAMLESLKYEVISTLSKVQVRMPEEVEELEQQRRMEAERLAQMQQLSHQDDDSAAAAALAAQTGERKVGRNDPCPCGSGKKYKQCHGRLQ

As for `c1cncc(CN2CC[C@H]3O[C@@H](COCC4CC4)CC[C@H]32)c1`, the Percent Effect in [1] was -2.96%; in assay [2], -2.67%; in assay [3], -5.28%; in [4], 10.2%; in [5] it was 2.62%; in assay [6], -0.591%. Also, the Percent Effect is 7.23% in assay [7] (33.3 µM); -2.38% in assay [8]; 8.64% in [9]; -10.9% in assay [10]; 4.25% in assay [11]; 6.41% in assay [12]. In [13], the Percent Effect is 3.34%.

In the case of `c1ccc(CN2CC[C@]3(C[C@@H](Oc4ccccn4)CO3)C2)nc1`, the Percent Effect in assay [1] was -4.14%; in assay [2], 18.7%; in [3], -1.57%; in [4] it was -1.39%; in [5] it was -5.45%; in [6] it was -0.394%. Moreover, the Percent Effect in assay [7] (30 µM) was -12.4%; in assay [7] (33.3 µM), 0.233%; in assay [8], 5.02%; in assay [9] it was 17.7%; in assay [10] it was -36.4%; in [11] it was 2.13%. Also, the Percent Effect in [12] was 14.1%; in [13] it was -0.948%.

For the compound `OCCN1CCC(F)(F)C2(CCN(c3cccnc3)C2)C1` (centres undefined), the PXC50 in assay [14] (MAX_EFFECT 6.355140187) and in [14] (MAX_EFFECT 7.256235828) was less than 4 each time.
